Paper PMC8384837, “Expanding the binding specificity for RNA recognition by a PUF domain”

Assays:
Assay in all cases: yeast three-hybrid, YBZ-1, SC-Leu-His + 0.5 mM 3-AT, 4 days
Settings in all cases: tags: N-Gal4 AD-HA kept; label: inside an RPR1-promoter hybrid RNA with tandem MS2 sites; ssRNA
PUM1 PUF domain R1-SPK = PUM1 PUF domain R1-SPK (Homo sapiens, UniProt Q14671 828-1176, R864P;Q867K)
Summary of the method: (§1)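 Repeat regions from input (SC-Leu) and selection (SC-Leu-His + 0.5 mM 3-AT) plates were PCR-amplified and Illumina-sequenced after four days of growth. The cells were strain YBZ-1 with a LexA–MS2 coat fusion and a HIS3 reporter, co-expressing Pumilio-1 PUF domain libraries and matching RNA elements from a centromeric plasmid. The interaction score is the log change in variant frequency from input to selection, taken in log2 with a pseudocount of 1 for absent variants.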

PUM1 PUF domain R5-GRC = PUM1 PUF domain R5-GRC (Homo sapiens, UniProt Q14671 828-1176, C1007G;Q1011C)
Summary of the method: as §1

PUM1 PUF domain R5-IFM = PUM1 PUF domain R5-IFM (Homo sapiens, UniProt Q14671 828-1176, C1007I;R1008F;Q1011M)
Summary of the method: as §1

PUM1 PUF domain R8-WYR = PUM1 PUF domain R8-WYR (Homo sapiens, UniProt Q14671 828-1176, N1122W;Q1126R)
Summary of the method: as §1

PUM1 PUF domain R3-GPQ = PUM1 PUF domain R3-GPQ (Homo sapiens, UniProt Q14671 828-1176, C935G;R936P)
Summary of the method: as §1

PUM1 PUF domain R5-RQM = PUM1 PUF domain R5-RQM (Homo sapiens, UniProt Q14671 828-1176, C1007R;R1008Q;Q1011M)
Summary of the method: as §1

PUM1 PUF domain R3-EFS = PUM1 PUF domain R3-EFS (Homo sapiens, UniProt Q14671 828-1176, C935E;R936F;Q939S)
Summary of the method: as §1

PUM1 PUF domain R5-NTR = PUM1 PUF domain R5-NTR (Homo sapiens, UniProt Q14671 828-1176, C1007N;R1008T;Q1011R)
Summary of the method: as §1

PUM1 PUF domain R6-CYE = target: T1, PUM1 PUF domain R6-CYE (Homo sapiens, UniProt Q14671 828-1176, N1043C;Q1047E)
T1 sequence: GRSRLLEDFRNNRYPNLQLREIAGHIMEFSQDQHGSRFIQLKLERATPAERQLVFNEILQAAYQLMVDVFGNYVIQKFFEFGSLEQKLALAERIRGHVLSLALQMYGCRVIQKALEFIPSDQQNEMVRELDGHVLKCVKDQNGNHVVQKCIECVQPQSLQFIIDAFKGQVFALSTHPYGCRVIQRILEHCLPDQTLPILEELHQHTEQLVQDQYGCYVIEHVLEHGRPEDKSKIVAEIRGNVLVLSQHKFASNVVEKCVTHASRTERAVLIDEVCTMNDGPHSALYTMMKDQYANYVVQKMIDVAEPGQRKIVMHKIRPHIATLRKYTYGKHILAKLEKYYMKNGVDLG
Summary of the method: as §1

PUM1 PUF domain R2-RTS = PUM1 PUF domain R2-RTS (Homo sapiens, UniProt Q14671 828-1176, N899R;Y900T;Q903S)
Summary of the method: as §1

Sequence: GGCUAGAACUAGUGGAUCCCCCGGCGCCCGGCGGCUCGAGCCCGGGUAAGUGUAAAUCGUCUGCAUGCCGCCGGGCGCCAUGCCUGCAGGUCGACUCUAGAAAACAUG
- binding signal (PUM1 PUF domain R1-SPK): 2.31 log2 enrichment (interaction score)

Sequence: GGCUAGAACUAGUGGAUCCCCCGGCGCCCGGCGGCUCGAGCCCGGGUAAGUGUAAAUAGUCUGCAUGCCGCCGGGCGCCAUGCCUGCAGGUCGACUCUAGAAAACAUG
- binding signal (PUM1 PUF domain R5-GRC): 4.07 log2 enrichment (interaction score)
- binding signal (PUM1 PUF domain R5-IFM): 2.52 log2 enrichment (interaction score)
- binding signal (PUM1 PUF domain R8-WYR): 4.75 log2 enrichment (interaction score)
- binding signal (PUM1 PUF domain R3-GPQ): 4.19 log2 enrichment (interaction score)
- binding signal (PUM1 PUF domain R5-RQM): 2.06 log2 enrichment (interaction score)
- binding signal (PUM1 PUF domain R3-EFS): 2.99 log2 enrichment (interaction score)

Sequence: GGCUAGAACUAGUGGAUCCCCCGGCGCCCGGCGGCUCGAGCCCGGGUAAGUGUAAGUAGUCUGCAUGCCGCCGGGCGCCAUGCCUGCAGGUCGACUCUAGAAAACAUG
- binding signal (PUM1 PUF domain R3-GPQ): 3.73 log2 enrichment (interaction score)
- binding signal (PUM1 PUF domain R3-EFS): 3.82 log2 enrichment (interaction score)

Sequence: GGCUAGAACUAGUGGAUCCCCCGGCGCCCGGCGGCUCGAGCCCGGGUAAGCGUAAAUAGUCUGCAUGCCGCCGGGCGCCAUGCCUGCAGGUCGACUCUAGAAAACAUG
- binding signal (PUM1 PUF domain R8-WYR): 4.97 log2 enrichment (interaction score)

Sequence: GGCUAGAACUAGUGGAUCCCCCGGCGCCCGGCGGCUCGAGCCCGGGUAAGUGUAAUUAGUCUGCAUGCCGCCGGGCGCCAUGCCUGCAGGUCGACUCUAGAAAACAUG
- binding signal (PUM1 PUF domain R3-GPQ): 1.42 log2 enrichment (interaction score)
- binding signal (PUM1 PUF domain R3-EFS): 4.44 log2 enrichment (interaction score)

Sequence: GGCUAGAACUAGUGGAUCCCCCGGCGCCCGGCGGCUCGAGCCCGGGUAAGUGUCAAUAGUCUGCAUGCCGCCGGGCGCCAUGCCUGCAGGUCGACUCUAGAAAACAUG
- binding signal (PUM1 PUF domain R5-GRC): 0.62 log2 enrichment (interaction score)
- binding signal (PUM1 PUF domain R5-NTR): 5.46 log2 enrichment (interaction score)
- binding signal (PUM1 PUF domain R5-RQM): 4.46 log2 enrichment (interaction score)

Sequence: GGCUAGAACUAGUGGAUCCCCCGGCGCCCGGCGGCUCGAGCCCGGGUAAGUGUUAAUAGUCUGCAUGCCGCCGGGCGCCAUGCCUGCAGGUCGACUCUAGAAAACAUG
- binding signal (PUM1 PUF domain R5-GRC): 4.6 log2 enrichment (interaction score)

Sequence: GGCUAGAACUAGUGGAUCCCCCGGCGCCCGGCGGCUCGAGCCCGGGUAAGUGGAAAUAGUCUGCAUGCCGCCGGGCGCCAUGCCUGCAGGUCGACUCUAGAAAACAUG
- binding signal (PUM1 PUF domain R6-CYE): 2.53 log2 enrichment (interaction score)

Sequence: GGCUAGAACUAGUGGAUCCCCCGGCGCCCGGCGGCUCGAGCCCGGGUAAGUGUAAAGAGUCUGCAUGCCGCCGGGCGCCAUGCCUGCAGGUCGACUCUAGAAAACAUG
- binding signal (PUM1 PUF domain R2-RTS): 3.27 log2 enrichment (interaction score)

Sequence: GGCUAGAACUAGUGGAUCCCCCGGCGCCCGGCGGCUCGAGCCCGGGUAAGUGUGAAUAGUCUGCAUGCCGCCGGGCGCCAUGCCUGCAGGUCGACUCUAGAAAACAUG
- binding signal (PUM1 PUF domain R5-GRC): 1.57 log2 enrichment (interaction score)
